Entries with a potency or affinity are not part of this list. Calls of active or inactive are those of the source.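 How the source made its calls: active means signal-lowering compounds whose fitted half-maximal concentration is at or below twice the top tested dose in every run; inconclusive means runs disagree, flat 30 to 70% inhibition, or poor curve fit; inactive means the rest.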
Molecular target: Protein S100-A4 (Homo sapiens) (UniProt P26447)
Experiment: S100A4-myosin IIA binding inhibitor potency, dose response, biochemical, fluorescence polarization, cherry-picked hits (AID 687001);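 further: 0% = DMSO neutral control wells and -100% = TFP positive control wells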
Conditions: FP, S100A4/TAMRA-myosin IIA peptide binding; series mostly up to 11 µM; activity change, negative = inhibition: at the top concentration

Protein S100-A4 (Homo sapiens), sequence (P26447 whole entry, looked up): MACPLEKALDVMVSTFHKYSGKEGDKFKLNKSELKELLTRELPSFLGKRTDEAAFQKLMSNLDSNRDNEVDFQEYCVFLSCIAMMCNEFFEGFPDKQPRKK

Activity change, negative = inhibition, inactive:
CCS(=O)(=O)Nc1ccc2c(c1)C(=O)N(C)C[C@@H](OC)[C@@H](C)CN(C(C)=O)[C@H](C)CO2 -0.437%
Cc1ccc(C(=O)N2CCCC(CCC(=O)N3CCN(c4ccccn4)CC3)C2)cc1 (centres undefined) 3.63%
CC(C)c1ccc(/C=C(\NC(=O)c2ccccc2)C(=O)NCCCn2ccnc2)cc1 -3.44%
O=C(c1ccc2c(c1)OCO2)N1CC(=O)N2[C@@H](CO)[C@H](c3ccc(C#Cc4ccccc4)cc3)[C@@H]2C1 11.1%
CCC(=O)N1CC(=O)N2[C@H](CO)[C@H](c3ccc(C#CC4CCCC4)cc3)[C@H]2C1 0.376%
O=C(Nc1nnc([C@H]2C[C@H](O)[C@@H](CO)O2)s1)c1cccc(Oc2ccccc2)c1 8.33%
COc1ccc(Cl)cc1-c1cc(C(=O)N[C@H](C)c2ccccc2)[nH]n1 -1.95%
COc1ccc2c3c([nH]c2c1)[C@H](CO)N(S(C)(=O)=O)CC31CN(CC2CCOCC2)C1 15.9%
CC1NC2(C(=O)N(Cc3ccccc3)c3ccccc32)C2C(=O)N(c3ccccc3)C(=O)C12 (centres undefined) -1.42%
CCN(CC(=O)Nc1ccccc1C(F)(F)F)C(=O)c1ccc(NC(=O)c2cccs2)cc1 0.852%
Cc1ccc(CN2C(=O)CSCC2(C)C(=O)Nc2c(C)cccc2C)cc1 (centres undefined) 2.37%
Cc1ccc(C)c(N2CCN(S(=O)(=O)c3c(C)[nH]c(C)c3C(=O)N3CCCCC3)CC2)c1 -3.83%
Cn1cc(SCC(=O)NC2CCCC2)c2ccccc21 -2.12%
CN1c2ccc(-c3cccc(F)c3)cc2[C@H]2[C@H](CCN2C(=O)c2ccccc2F)[C@H]1CO 0.162% [at 10 µM]
O=C(C[C@H]1C[C@@H]2c3cc(NC(=O)c4cccnc4)ccc3O[C@@H]2[C@H](CO)O1)NCc1ccncc1 -7.1%
CC(NC(=O)C(=O)NCc1cccs1)c1ccccc1 (centres undefined) -3.94%
O=C(C[C@H]1CC[C@@H]2[C@H](COC[C@@H](O)CN2C(=O)Cc2ccccc2)O1)NC1CCCC1 17.1% [at 10 µM]
Cc1cc(C(=O)N/N=C/c2ccccn2)c2ccccc2n1 -6.09%
CCOc1ccccc1CNC(=O)c1cc2occc2n1C 0.09%
COc1ccc2c(c1OC)C(=O)N1N=C(c3ccc(Cl)cc3)CC21 (centres undefined) 0.647%
CCCCn1c(N)c(N(CC)C(=O)CSCc2ccc(C)cc2)c(=O)[nH]c1=O -0.285%
COc1ccc(-n2ncc3c2CC(C)(C)CC3NC(=O)CCc2c(C)nn(C)c2C)cc1 (centres undefined) -0.643%
Cn1cnc(CCNC(=O)C[C@H]2CC[C@H]3[C@@H](COC[C@@H](O)CN3C(=O)C3CC3)O2)c1 -2.99%
O=C(c1ccccc1)c1ccc(C(=O)N2CCN(c3ccccc3O)CC2)cc1 -2.23%
CC(C)OCCCNC(=O)c1ccccc1NC(=O)C1=CSCCO1 -5.74%
Cc1ccc(C(=O)N2CCN(c3ccc4c(c3)C3CC4CCN3C(=O)OCc3ccccc3)CC2)cc1 (centres undefined) -0.205%
CC(C)CN1CCC(=O)N([C@H](COc2ccccc2)c2ccccc2)CC1 1.29%
Cc1cc(C(=O)Nc2ccncc2)c2ccccc2n1 0.023%
CSc1cccc(NS(=O)(=O)c2ccc(-c3coc(C)n3)cc2)c1 1.05%
COc1ccc(/C=C(\C#N)C(=O)c2cccn2C)cc1 -18%
CC(=O)Nc1ccccc1-c1nc2cc(C#N)c(C#N)cc2[nH]c1=O 1.14%
C[C@@H]1CN([C@@H](C)CO)C(=O)CCCn2nncc2CO[C@@H]1CN(C)S(=O)(=O)c1ccccc1 -4.68%
Cc1ccc(N2CCN(C(=O)c3[nH]c(C(F)(F)F)nc3-c3ccccc3)CC2)cc1 -4.62%
CCOc1ccc(C2C(C(=O)c3ccco3)=C(O)C(=O)N2CCN2CCOCC2)cc1OCC (centres undefined) 3.37%
Oc1ccc(-c2cc(-c3ccc(O)cc3)nc(-c3ccccc3)n2)cc1 3.62%
Cc1ccc(OC(=O)N(C)C[C@@H]2OCc3cn(nn3)CCCC(=O)N([C@H](C)CO)C[C@H]2C)cc1 -2.38%
O=C1CC(C(=O)N2CCN(c3ccccn3)CC2)CN1Cc1ccccc1Cl (centres undefined) -1.18%
CCOc1ccc(C(=O)NC2CCN(C(=O)Nc3ccc(F)cc3)CC2)cc1 2.33%
Cc1cccc(S(=O)(=O)N2C[C@@H]3[C@H](c4ccccc42)[C@H](CO)N3CC2CCOCC2)c1 -4.19%
